From PubChem BioAssay AID488969 (Vanderbilt High Throughput Screening Facility, 2010)
The full ranking holds about 110,000 compounds; the median of “z-score” is about -0.1, and the highest 2% start at about 2. This excerpt belongs to a sample that is enriched for the highest values. Activity calls are given as the source filed them.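 Rule for the calls: active = z-score in the third read window above 3 or below -3; inactive = the rest.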

target: Metabotropic glutamate receptor 8 (Rattus norvegicus) (UniProt P70579); assay: rat mGluR8 modulators via GIRK flux, primary screen, cell-based, thallium flux, HTS (AID 488969); conditions: HEK293 rat mGluR8, GIRK (G protein-gated inwardly rectifying potassium channel) thallium flux, FluoZin2; at 10 µM; stronger effect = higher value; submaximal glutamate (EC20) added with thallium
Sequence (P70579 whole entry, looked up): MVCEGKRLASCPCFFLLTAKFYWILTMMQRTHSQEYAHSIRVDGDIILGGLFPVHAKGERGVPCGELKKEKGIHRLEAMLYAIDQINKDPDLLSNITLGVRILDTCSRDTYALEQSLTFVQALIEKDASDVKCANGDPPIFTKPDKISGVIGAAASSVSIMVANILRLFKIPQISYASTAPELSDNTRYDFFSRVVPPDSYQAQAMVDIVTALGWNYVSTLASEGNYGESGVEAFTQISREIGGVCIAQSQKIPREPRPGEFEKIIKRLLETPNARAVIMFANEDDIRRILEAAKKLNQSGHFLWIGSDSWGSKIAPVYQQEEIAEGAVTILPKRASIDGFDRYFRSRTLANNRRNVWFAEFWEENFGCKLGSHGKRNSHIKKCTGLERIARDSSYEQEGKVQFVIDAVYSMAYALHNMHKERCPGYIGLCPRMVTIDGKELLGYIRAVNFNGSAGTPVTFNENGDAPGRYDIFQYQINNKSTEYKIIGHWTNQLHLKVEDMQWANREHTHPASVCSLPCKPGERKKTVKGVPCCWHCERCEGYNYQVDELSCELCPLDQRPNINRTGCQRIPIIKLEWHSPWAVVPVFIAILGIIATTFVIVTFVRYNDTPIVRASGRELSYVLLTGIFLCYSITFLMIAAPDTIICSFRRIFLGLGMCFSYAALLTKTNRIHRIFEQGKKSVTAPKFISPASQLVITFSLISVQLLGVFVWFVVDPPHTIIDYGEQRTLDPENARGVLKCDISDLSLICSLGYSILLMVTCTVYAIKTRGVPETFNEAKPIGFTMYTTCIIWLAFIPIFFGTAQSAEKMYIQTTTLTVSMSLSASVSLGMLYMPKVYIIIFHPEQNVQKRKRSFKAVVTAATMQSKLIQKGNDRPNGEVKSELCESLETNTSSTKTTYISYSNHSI

| Compound | z-score |
| --- | --- |
| COc1ccc(-c2c[n+]3c4n2CCCCC4=C(c2ccc(Br)cc2)C3)cc1 | 1.54 |
| CCOc1ccc(-c2[nH]ncc2-c2csc(C)n2)c(O)c1 | -0.285 |
| O=C(CCNc1ccccc1)c1cccc([N+](=O)[O-])c1 | -0.134 |
| CC1CCC(n2c(=S)[nH]c3ccccc3c2=O)CC1 (stereo not drawn) | 8.55 (active) |
| O=C(Nc1cc([N+](=O)[O-])ccc1F)c1cccs1 | -0.0753 |
| O=C(Nc1ccc2oc(-c3ccncc3)nc2c1)c1ccccc1F | -0.225 |
| COc1ccc2nc(SCC(=O)NC3CCCc4ccccc43)[nH]c2c1 (stereo not drawn) | 0.0427 |
| O=C(CSc1nc(C2CC2)nc2ccccc12)NCc1ccc2c(c1)OCO2 | -0.21 |
| CCOc1ccc(NC(=O)c2ccco2)cc1 | -0.0362 |
| CCN1CCN(c2cc(C)c3cc(NC(=O)c4ccc(Br)o4)ccc3n2)CC1 | 3.44 (active) |
| COc1ccc(CC(=O)NNC(=S)Nc2ccccc2)cc1Br | 0.376 |
| O=C(c1cc(-c2ccc(Cl)cc2Cl)on1)N1CCN(C(=O)c2ccco2)CC1 | 0.486 |
| Cc1ncoc1C(=O)Nc1ccc(Oc2ccccc2)cc1 | 2.26 |
| CC(C(=O)Nc1ccc(F)c(F)c1F)N(C)CC(=O)Nc1ccccc1Br (stereo not drawn) | -0.465 |
| COC(=O)CSc1n[nH]c(-c2ccncc2)n1 | 0.0349 |
| Cc1cc(NS(=O)(=O)c2ccc(NC(=O)c3cc(-c4ccccc4Cl)nc4ccccc34)cc2)no1 | -1.51 |
| CCCCCCCC1CC(CSc2ncn[nH]2)OC1=O (stereo not drawn) | 5.73 (active) |
| COc1ccc(NS(=O)(=O)c2ccc(N3CCCC3)c(NC(=S)Nc3cccc(C)c3C)c2)cc1 | 0.291 |
| Cc1cc(C)n(-c2ccc(C(=O)OCC(=O)Nc3ccc(Cl)cc3[N+](=O)[O-])cc2)n1 | -0.362 |
| Cc1cc(N2CCN(c3nc(N4CCOCC4)nc4ccccc34)CC2)c2ccccc2n1 | 0.213 |
| CCCCCn1c(CN(C)Cc2ccccc2)nc2c1c(=O)n(C)c(=O)n2C | 0.218 |
| C=CCc1cccc2cc(C(=O)N(C)C)c(=O)oc12 | 0.176 |
| Cc1cc2c(C)cc(=O)oc2c2c1NCCC2 | -0.295 |
| CCCCNC(=S)Nc1ccccc1F | 0.54 |
| CCN(CC)S(=O)(=O)c1ccc(NC(=O)C2CCCO2)cc1 (stereo not drawn) | -0.205 |
| COc1cc2c(cc1OC)C(C1C(=O)CCCC1=O)N(C(=O)CCl)CC2 (stereo not drawn) | -0.173 |

| Compound | z-score |
| --- | --- |
| COc1ccc(C(=O)COc2ccc(NC(C)=O)cc2)cc1 | -0.0378 |
| CC(C)(C)C1CC=C2C(C#N)=C(N)C(C#N)(C#N)C(c3cccs3)C2C1 (stereo not drawn) | 0.0392 |
| COc1cccc2c1OC[C@@H](CO)[C@H]2N(C)C(=O)Nc1ccc(Cl)cc1Cl | 0.0803 |
| CCOc1cc(CNCc2ccccn2)ccc1OCC(=O)NC1CCCCC1 | -0.535 |
| Fc1ccc(Cn2nnnc2CN2CCN(C3CCCCC3)CC2)cc1 | 0.354 |
| Cc1ccc(-c2noc(CCC(=O)NCCN3CCN(Cc4ccccc4)CC3)n2)cc1 | -0.696 |
| CCCCC1CC1C(=O)Nc1ncc2c(n1)CC(C)(C)CC2=O (stereo not drawn) | -0.185 |
| Cc1cc(N2CCCCC2)n2ncc(-c3ccccc3)c2n1 | -0.231 |
| Cc1cc(C)nc(NS(=O)(=O)c2ccc(N/C=C3\CCCC3=O)cc2)n1 | -0.331 |
| COc1ccc(CCNC(=O)COC(=O)c2ccc(Br)o2)cc1OC | 0.125 |
| CCN(CC)CCCNC(=O)c1ccc(Cl)c(S(=O)(=O)Nc2ccccc2OC)c1 | -0.0127 |
| O=C(N/N=C/c1ccc(Cl)cc1)Nc1ccccc1 | -0.0155 |
| CC1=C(C(N)=O)C(c2cccnc2)n2nc(-c3cccc(Cl)c3)nc2N1 (stereo not drawn) | 0.192 |
| Cc1ccc([N+](=O)[O-])cc1NC(=O)c1ccc(C(C)(C)C)cc1 | -1.53 |
| CCN(CC)C(=S)SCC(=O)Nc1nc(-c2ccccc2)c(-c2ccccc2)o1 | -0.0668 |
| CN(Cc1ccccc1)C(=O)CN(C1CCCCC1)S(C)(=O)=O | 0.423 |
| CC(C)(Oc1ccc(Cl)cc1)C(=O)N1CCN(c2ccccn2)CC1 | -0.0555 |
| Cc1cccc2cc(/C=N/NC(=O)c3ccccc3O)c(Cl)nc12 | 0.0387 |
| Fc1ccccc1NC(=S)Nc1ccc(Br)cc1 | 0.657 |
| CC(=O)C1=C(c2ccccc2)NC(=O)NC1c1ccccc1OCC#N (stereo not drawn) | 1.96 |
| CCOc1nc(-c2ccc(Cl)cc2Cl)ccc1C#N | -0.211 |
| CCCc1cc(C(=O)Nc2sc3c(c2C#N)CCC3)no1 | 2.21 |
| COc1ccc(CCNC(=O)Cc2cc(OC)c(OC)cc2[N+](=O)[O-])cc1OC | -0.376 |
| O=C(Nc1ccccc1)Nc1nccs1 | 1.3 |
| CC1CCN(c2ccc(NC(=S)NC(=O)c3ccco3)cc2)CC1 | 4.93 (active) |
| COc1ccc(NC(=O)Nc2ccc(Br)cn2)cc1OC | -0.221 |

| Compound | z-score |
| --- | --- |
| CCCn1c(NC(=S)Nc2ccccc2)nc2ccccc21 | 2.89 |
| CCOc1cc(/C=N/NC(=O)CNc2cccc(C)c2)ccc1OC(=O)c1ccccc1 | 5.52 (active) |
| O=C(Cc1ccc(Cl)cc1)Nc1ccc(N2CCN(C(=O)c3ccco3)CC2)cc1 | 0.107 |
| Cc1ccc(OC(=O)CCc2c(C)nc3ncnn3c2C)cc1 | -0.382 |
| CCN(CC)c1nc2ccccc2c(N)c1-c1ccccc1 | 0.0637 |
| Cc1cccc(N=c2oc3cc(O)ccc3cc2C(N)=O)c1 | 0.0144 |
| CC(=O)N1CCN(c2ccc(NCc3ccc(C(C)C)cc3)cc2)CC1 | 2.03 |
| CCOC(=O)c1nc2cc3n(c(C)c-2c1C)C(C)C(CC)=C3C (stereo not drawn) | 2.31 |
| O=C(C1CCCN1S(=O)(=O)c1cccc2cccnc12)N1CCc2ccccc21 (stereo not drawn) | 2.97 |
| Cn1nnnc1SCC(=O)Nc1nc(-c2ccccc2)c(-c2ccccc2)o1 | -0.0372 |
| COc1ccc(CC(=O)NCc2ccco2)cc1OC | -0.0499 |
| CC1=C(C(=O)NCc2ccccc2)C(c2ccccc2OCC(N)=O)NC(=O)N1 (stereo not drawn) | 0.226 |
| NC(=O)c1ccc(Cc2ncc(C(F)(F)F)cc2Cl)s1 | 4.24 (active) |
| CC(=O)c1c(C)[nH]c(C(=O)N2CCN(C(=O)c3ccco3)CC2)c1C | -0.564 |
| CC1CCN(c2ccccc2NC(=S)NC(=O)c2ccc(-c3cccc([N+](=O)[O-])c3)o2)CC1 | 0.191 |
| CC(CCc1ccccc1)NC(=O)Cc1ccc([N+](=O)[O-])cc1 (stereo not drawn) | -1.51 |
| COc1ccc(-c2cc(C#N)nc(N3CCNCC3)n2)cc1 | 2.07 |
| Cc1cc(-c2n[nH]c(=S)n2/N=C/c2sccc2C)n[nH]1 | -0.362 |
| CC1CCN(C(=O)C2CCN(S(=O)(=O)c3cccnc3)CC2)CC1 | 2.03 |
| CC(/C=N/NC(=O)c1c(Br)cnn1C)=C\c1ccccc1 | 3.16 (active) |
| Cn1c(SCc2cc(=O)[nH]c3ccccc23)nnc1-c1ccco1 | -0.244 |
| COC(=O)c1sccc1NC(=O)Cc1ccc(Br)cc1 | -0.0914 |
| COc1ccc(N(CC(=O)N2c3ccccc3CC2C)S(=O)(=O)c2c(C)nn(C)c2C)cc1 (stereo not drawn) | -0.0129 |
| Cc1ccc(OCC(=O)c2ccc3c(c2)CCCC3)cc1C | -0.12 |
| O=C(NNC(=O)[C@@H]1CCCC[C@@H]1C(=O)O)c1cccs1 | 0.534 |
| CN(C)S(=O)(=O)c1cccc(NC(=O)COC(=O)CCSc2ccc(Cl)cc2)c1 | 0.722 |
